In PubChem BioAssay (NCI):
About 79,000 compounds went through this panel and 15% of them were active in at least one assay; those are over-represented in the sample as a whole. Activity calls are given as the source filed them. Cut-off read from the data, not from the text of the source: active = growth inhibition above about 70%; inactive = the rest.

Legend:
[1] = NCI Yeast Anticancer Drug Screen. Data for the rad52 strain (AID 147);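 note: 0% = growth of vehicle-treated control cultures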; conditions: S. cerevisiae rad52 mutant growth inhibition, stronger effect = higher value
Procedure, shortened: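 Screen used a yeast mutant impaired in DNA repair. After compound exposure, growth was measured. Values reflect inhibition compared with vehicle-treated cells.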

[2] = NCI Yeast Anticancer Drug Screen. Data for the wt1 strain (AID 149);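 note: 0% = growth of vehicle-treated wt1 cultures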; conditions: S. cerevisiae wt1 strain (SPY 50644) growth inhibition, stronger effect = higher value
Procedure, shortened: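 wt1 strain grown with compound or vehicle; inhibition taken from the growth difference.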

[3] = NCI Yeast Anticancer Drug Screen. Data for the rad50EPP+ strain (AID 151);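 note: 0% = growth of vehicle-treated control cultures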; conditions: S. cerevisiae rad50 mutant strain, stronger effect = higher value
Procedure, shortened: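 Exposing the rad50EPP+ strain to each compound, growth was compared with vehicle-only cultures to give inhibition.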

[4] = NCI Yeast Anticancer Drug Screen. Data for the mgt1 strain (AID 153); conditions: S. cerevisiae mgt1 mutant growth inhibition, stronger effect = higher value
Procedure, shortened: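 Genetically defined yeast (mgt1) treated with compound; inhibition of growth expressed against vehicle-treated controls.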

[5] = NCI Yeast Anticancer Drug Screen. Data for the rad50 strain (AID 155);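 note: 0% = growth of vehicle-only cultures of the same strain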; conditions: S. cerevisiae rad50 strain growth inhibition, stronger effect = higher value
Procedure, shortened: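 DNA repair mutant yeast, compound exposure, growth read-out; inhibition is taken relative to vehicle.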

[6] = NCI Yeast Anticancer Drug Screen. Data for the mec2-1 strain (AID 157); conditions: S. cerevisiae mec2-1 strain, stronger effect = higher value
Procedure, shortened: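 Readout is yeast growth inhibition, normalised to vehicle-treated controls, in the mec2-1 strain exposed to compound.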

[7] = NCI Yeast Anticancer Drug Screen. Data for the rad14 strain (AID 159);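 note: 0% = growth of vehicle-treated control cultures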; conditions: S. cerevisiae rad14 strain growth inhibition, stronger effect = higher value
Procedure, shortened: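 DNA repair-defective yeast, compound-exposed; % growth inhibition derived by comparison with vehicle-treated controls.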

[8] = NCI Yeast Anticancer Drug Screen. Data for the sgs1 mgt1 strain (AID 161);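 note: 0% = growth of cultures given vehicle only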; conditions: S. cerevisiae sgs1 mgt1 strain, stronger effect = higher value
Procedure, shortened: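 Percent growth inhibition was derived by comparing compound-exposed mutant yeast with vehicle-exposed cultures. The strain carries alterations in DNA damage repair.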

[9] = NCI Yeast Anticancer Drug Screen. Data for the CLN2oe strain (AID 163);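 note: 0% = growth of vehicle-only control cultures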; conditions: S. cerevisiae CLN2oe strain, stronger effect = higher value
Procedure, shortened: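 Values reflect how much compound exposure reduced yeast growth, referenced to vehicle-exposed cells. Assay organism is a strain with a defined genetic change affecting cell-cycle control.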

[10] = NCI Yeast Anticancer Drug Screen. Data for the cln2 rad14 strain (AID 165);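 note: 0% = growth equal to vehicle treated cultures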; conditions: S. cerevisiae cln2 rad14 strain, stronger effect = higher value
Procedure, shortened: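 Relative to vehicle controls, growth inhibition of compound-treated cln2 rad14 yeast was recorded.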

[11] = NCI Yeast Anticancer Drug Screen. Data for the bub3 strain (AID 167); conditions: S. cerevisiae bub3 mutant strain, stronger effect = higher value
Procedure, shortened: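 In this screen, a yeast mutant lacking normal mitotic checkpoint function is challenged with compound. Relative growth versus vehicle gives the inhibition value.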

[12] = NCI Yeast Anticancer Drug Screen. Data for the mlh1 strain (AID 171);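 note: 0% = growth of vehicle-treated control cultures of the same strain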; conditions: S. cerevisiae mlh1 strain growth inhibition, stronger effect = higher value
Procedure, shortened: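 Steps: expose the defined-mutant yeast strain to compound; expose a parallel culture to vehicle; measure growth; express compound effect as inhibition relative to the vehicle culture.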

[13] = NCI Yeast Anticancer Drug Screen. Data for the sgs1 strain (AID 173);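 note: 0% = growth of vehicle-only control cultures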; conditions: S. cerevisiae sgs1 mutant, stronger effect = higher value
Procedure, shortened: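 Treat defined-mutant yeast with compound; measure growth; calculate inhibition relative to vehicle-treated cells.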

[14] = NCI Yeast Anticancer Drug Screen. Data for the mlh1 rad18 strain (AID 175); conditions: S. cerevisiae mlh1 rad18 strain growth inhibition, stronger effect = higher value
Procedure, shortened: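 Test agents were incubated with a yeast strain of defined genotype (DNA damage repair defect). Inhibition of growth was derived by comparison with vehicle-exposed cultures.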

[15] = NCI Yeast Anticancer Drug Screen. Data for the rad18 strain (AID 177); conditions: S. cerevisiae rad18 mutant growth inhibition, stronger effect = higher value
Procedure, shortened: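 A genetically defined yeast mutant impaired in DNA damage repair was treated with test compounds, then its growth was measured against cultures receiving vehicle alone.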

[16] = NCI Yeast Anticancer Drug Screen. Data for the wt2 strain (AID 169);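 note: 0% = growth of vehicle-treated yeast cultures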; conditions: S. cerevisiae wt2 strain growth inhibition, stronger effect = higher value
Procedure, shortened: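 Values express reduction in yeast growth under compound treatment, referenced to vehicle-treated cells.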

[17] = at 5.0 µM (retest, dose inferred, filed as 0.5)
[18] = at 50.0 µM (retest, dose inferred, filed as 5.0)

Measured: growth inhibition

N#C/C(=C1C=C(Br)/C(=N\O)C=C\1Cl)c1cccc2ccccc12
inactive: [1]; at 1.2 µM 15% | [1]; at 3.7 µM 16% | [2]; at 1.2 µM -1% | [2]; at 3.7 µM 4% | [3]; at 1.2 µM 18% | [3]; at 3.7 µM 36% | [3]; at 11.0 µM 63% | [3]; at 33.0 µM 55% | [4]; at 1.2 µM 11% | [4]; at 3.7 µM 4% | [5]; at 1.2 µM 28% | [5]; at 3.7 µM 44% | [6]; at 1.2 µM 2% | [6]; at 3.7 µM 18% | [7]; at 1.2 µM -14% | [7]; at 3.7 µM -10% | [7]; at 11.0 µM 55% | [8]; [17] 5% | [9]; at 1.2 µM -15% | [9]; at 3.7 µM 27% | [9]; at 11.0 µM 63% | [10]; [17] 25% | [11]; at 1.2 µM 33% | [11]; at 3.7 µM 49% | [11]; [17] 59% | [12]; at 1.2 µM -37% | [12]; at 3.7 µM -11% | [12]; at 11.0 µM 58% | [13]; at 1.2 µM 15% | [13]; at 3.7 µM 18% | [15]; at 1.2 µM 0% | [15]; at 3.7 µM 12%
active: [1]; at 11.0 µM 94% | [1]; at 33.0 µM 93% | [1]; at 100.0 µM 95% | [2]; at 11.0 µM 84% | [2]; at 33.0 µM 86% | [2]; at 100.0 µM 96% | [3]; at 100.0 µM 88% | [4]; at 11.0 µM 79% | [4]; at 33.0 µM 85% | [4]; at 100.0 µM 97% | [5]; [17] 99% | [5]; at 11.0 µM 91% | [5]; at 33.0 µM 87% | [5]; [18] 98% | [5]; at 50.0 µM 89.2% | [5]; at 100.0 µM 94% | [6]; [17] 100% | [6]; at 11.0 µM 89% | [6]; at 33.0 µM 91% | [6]; [18] 98% | [6]; at 50.0 µM 90.7% | [6]; at 100.0 µM 94% | [7]; at 33.0 µM 70% | [7]; at 100.0 µM 96% | [8]; [18] 96% | [9]; at 33.0 µM 86% | [9]; at 100.0 µM 93% | [10]; [18] 95% | [11]; at 11.0 µM 94% | [11]; at 33.0 µM 93% | [11]; [18] 93% | [11]; at 100.0 µM 95% | [12]; at 33.0 µM 79% | [12]; at 100.0 µM 94% | [13]; at 11.0 µM 82% | [13]; at 33.0 µM 92% | [13]; at 100.0 µM 95% | [14]; [17] 100% | [14]; [18] 98% | [14]; at 50.0 µM 89.3% | [15]; at 11.0 µM 91% | [15]; at 33.0 µM 89% | [15]; at 100.0 µM 95%

NNC(=S)Nc1cccc(Cl)c1
active: [1]; at 100.0 µM 79% | [2]; at 100.0 µM 86% | [4]; at 100.0 µM 97% | [5]; at 50.0 µM 76% | [5]; at 100.0 µM 92% | [6]; at 50.0 µM 78.6% | [6]; at 100.0 µM 91% | [7]; at 100.0 µM 95% | [8]; [18] 97% | [9]; at 100.0 µM 71% | [10]; [18] 96% | [11]; [18] 95% | [11]; at 100.0 µM 90% | [16]; at 100.0 µM 87% | [12]; at 100.0 µM 95% | [13]; at 100.0 µM 89% | [14]; at 50.0 µM 75.1% | [15]; at 100.0 µM 88%
inactive: [1]; at 1.2 µM -16% | [1]; at 3.7 µM -26% | [1]; at 11.0 µM -16% | [1]; at 33.0 µM 6% | [2]; at 1.2 µM -8% | [2]; at 3.7 µM -8% | [2]; at 11.0 µM -14% | [2]; at 33.0 µM 14% | [3]; at 1.2 µM -29% | [3]; at 3.7 µM -28% | [3]; at 11.0 µM -31% | [3]; at 33.0 µM -55% | [3]; at 100.0 µM -47% | [4]; at 1.2 µM -18% | [4]; at 3.7 µM -19% | [4]; at 11.0 µM 20% | [4]; at 33.0 µM 68% | [5]; at 1.2 µM -33% | [5]; at 3.7 µM -36% | [5]; [17] 58% | [5]; at 11.0 µM -20% | [5]; at 33.0 µM 27% | [5]; [18] 58% | [6]; at 1.2 µM -54% | [6]; at 3.7 µM -41% | [6]; [17] 63% | [6]; at 11.0 µM -40% | [6]; at 33.0 µM -5% | [6]; [18] 58% | [7]; at 1.2 µM -27% | [7]; at 3.7 µM -25% | [7]; at 11.0 µM -28% | [7]; at 33.0 µM 26% | [8]; [17] 9% | [9]; at 1.2 µM 0% | [9]; at 3.7 µM 15% | [9]; at 11.0 µM -3% | [9]; at 33.0 µM 3% | [10]; [17] 66% | [11]; at 1.2 µM -12% | [11]; at 3.7 µM -9% | [11]; [17] 31% | [11]; at 11.0 µM -9% | [11]; at 33.0 µM 35% | [16]; at 1.2 µM -27% | [16]; at 3.7 µM -23% | [16]; at 11.0 µM -25% | [16]; at 33.0 µM 8% | [12]; at 1.2 µM -6% | [12]; at 3.7 µM -17% | [12]; at 11.0 µM -8% | [12]; at 33.0 µM 45% | [13]; at 1.2 µM -18% | [13]; at 3.7 µM -22% | [13]; at 11.0 µM -8% | [13]; at 33.0 µM 32% | [14]; [17] 40% | [14]; [18] 54% | [15]; at 1.2 µM -17% | [15]; at 3.7 µM -11% | [15]; at 11.0 µM -6% | [15]; at 33.0 µM 24%
